About 83,000 compounds went through this panel and 20% of them were active in at least one assay; those are over-represented in the sample as a whole.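 Step 1: grow cells in 96-well plates. Step 2: add test compound at a single concentration. Step 3: incubate 48 h. Step 4: record percent growth.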 Unmarked numbers belong to inactive results. The source made the active and inactive calls. How the source made its calls: active means growth percent below 10; inactive means the rest.
system: BT-549 breast; experiment: NCI-60 one-dose screen, 48 h (100 = growth as untreated, 0 = no growth, -100 = all killed); conditions: 10 µM unless noted

SMILES	growth
C[C@@H]1O[C@@H](O[C@H]2C[C@@H](O)[C@]3(CO)C4C(CC[C@]3(O)C2)[C@@]2(O)CC[C@H](C3=CC(=O)OC3)[C@@]2(C)C[C@H]4O)[C@H](O)[C@H](O)[C@H]1O (some centres undefined)	-91% (active)
CCC(O)(CN)c1ccccc1 (centres undefined)	104%
CC[C@H](C)[C@H](NC(=O)[C@H]1CCCCN1C)C(=O)N(C)[C@H](CCc1nc(C(=O)N[C@@H](Cc2ccccc2)C[C@H](C)C(=O)OC)cs1)C(C)C	-8.87% (active)
COC(=O)CC12CC(NC(=O)c3csc([C@@H](C[C@H](C(C)C)N(C)C(=O)[C@@H](NC(=O)[C@H]4CCCCN4C)C(C)C)OC(C)=O)n3)(C1)C2	-19.8% (active)
CCC[CH2][Sn]([CH2]CCC)([CH2]CCC)[O]c1ccc(Cl)cc1Cl	-81.7% (active)
O=C1OCCC1Br (centres undefined)	85.3%
CC(=O)ONc1ccc([N+](=O)[O-])c(C(F)(F)F)c1	92.9%

system: MDA-MB-435 melanoma; experiment: as above; conditions: 10 µM unless noted

SMILES	growth
CCCCOc1ccc(C(N)Cc2ccccc2)cc1 (centres undefined)	43.2%
Nc1c(F)cc(-c2nc3cc(F)ccc3[se]2)cc1F	106%
Nc1ccc(OCCNS(=O)(=O)c2cccc(S(=O)(=O)F)c2)c(Cl)c1	98.2%
Cn1cc(-c2csc(-c3cn(CCCCN4CCCCC4)c4ccc(F)cc34)n2)c2cccnc21	-91.1% (active)
CCCCCCCC(=O)OCC(=O)[C@]1(O)Cc2c(O)c3c(c(O)c2[C@@H](OC2CC(N)C(O)C(C)O2)C1)C(=O)c1c(OC)cccc1C3=O (some centres undefined)	-80.5% (active)
CCCCCN(CCCCC)CC(O)c1cc(Cl)ccc1OC (centres undefined)	42.8%
CC12CC=CCC1CCC1C2CCC2(C)C(c3ccc(=O)oc3)CCC12O (centres undefined)	-89.1% (active)
COC(=O)[C@@H](C)C[C@H](Cc1ccccc1)NC(=O)c1csc([C@@H](C[C@H](C(C)C)N(C)C(=O)[C@@H](NC(=O)CN(C)C)C2CC2)OC(C)=O)n1	0.597% (active)
CCCCNC(c1ccc(Cl)cc1)C(O)c1ccc(Cl)cc1 (centres undefined)	21.4%
C=CCn1cc(C=C2C(=O)N(C)C(=O)N(C)C2=O)c2ccccc21	101%
COc1ccc2nc(NC(=O)COc3cc(/C=C\c4cc(OC)c(OC)c(OC)c4)ccc3OC)sc2c1	-45.1% (active)
O=C1CN=C(c2ccc(Cl)cc2)c2sccc2N1	109%
COP(=O)(OC)C(O)c1ccc(Cl)cc1 (centres undefined)	100%
C=CC[Se]C(=O)c1ccccc1OC(C)=O	28.7%
C[C@]12CCc3sc(-c4ccccc4O)nc3C1=CC[C@@H]1[C@@H]2CC[C@]2(C)C(=O)CC[C@@H]12	102%
C[C@]12CC[C@@H]3c4ccc(Oc5nc(N6CC6)nc(N6CC6)n5)cc4CC[C@H]3[C@@H]1CCC2=O	48.5%
O=C(Nc1ccncc1F)c1cn(CC2CC2)c2ccccc12	106%
CC1=C(CNO)C2=C(C)C3(CC3)[C@@](C)(O)C(=O)C2=C1	92.1%
Nc1nnnc2nc[nH]c12	-11.8% (active)

SMILES	growth
CC(=O)Nc1nc2c(s1)CC[C@@]1(C)C2=CC[C@H]2[C@@H]3CC[C@H](O)[C@@]3(C)CC[C@@H]21	5.93% (active)
CC[CH2][Sn]([Cl])([Cl])[CH2]CC	79.8%
O=C([O][Hg][c]1ccccc1)c1ccccc1	-86.6% (active)
C[S+]1C=Cc2ccccc2C1c1ccc(Cl)cc1 (centres undefined)	75%
CC(C)CCC(=O)O[C@H]1CC[C@H]2[C@@H]3CCC4=CC(=O)CC[C@]4(C)[C@H]3CC[C@]12C	96.6%
NC(=Nc1ccccc1)N[N+](=O)[O-]	118%
O=C(CC1(O)C(=O)N(Cc2ccccc2)c2ccc(Cl)cc21)c1ccc(C(=O)NCC2CCC3(CC2)OOC2(CCCCC2)OO3)cc1 (centres undefined)	-67.8% (active)
Fc1ccc(N2COOC3(OOC2)C2CC4CC(C2)CC3C4)cc1	94.4%
COc1ccc([As]=[As]c2ccc(OC)c(NCS(=O)(=O)O)c2)cc1NCS(=O)(=O)O (centres undefined)	48.8%
CC1=C(O)[C@@](C)(CCCCC[C@H](C)CCCCc2ccc(O)cc2)OOC1=O	82.6%
Cc1cc(N(CCCl)CCCl)ccc1C=Nc1ccc(-c2csc(Cc3ccccc3)n2)cc1	78.3%
C[C@@H]1O[C@@H](O[C@H]2C[C@@H](O)[C@]3(CO)C4C(CC[C@]3(O)C2)[C@@]2(O)CC[C@H](C3=CC(=O)OC3)[C@@]2(C)C[C@H]4O)[C@H](O)[C@H](O)[C@H]1O (some centres undefined)	-80.5% (active)
CCC(O)(CN)c1ccccc1 (centres undefined)	105%
CC[C@H](C)[C@H](NC(=O)[C@H]1CCCCN1C)C(=O)N(C)[C@H](CCc1nc(C(=O)N[C@@H](Cc2ccccc2)C[C@H](C)C(=O)OC)cs1)C(C)C	-39.4% (active)
COC(=O)CC12CC(NC(=O)c3csc([C@@H](C[C@H](C(C)C)N(C)C(=O)[C@@H](NC(=O)[C@H]4CCCCN4C)C(C)C)OC(C)=O)n3)(C1)C2	-39.8% (active)
CCC[CH2][Sn]([CH2]CCC)([CH2]CCC)[O]c1ccc(Cl)cc1Cl	-60.7% (active)
O=C1OCCC1Br (centres undefined)	103%
CC(=O)ONc1ccc([N+](=O)[O-])c(C(F)(F)F)c1	105%

Reference: PubChem BioAssay (NCI)
